A549 tox – Nrf2 qHTS screen for inhibitors: counterscreen for cytotoxicity | 0.16% of 390,000 active | Potency, µM (series often up to 46 µM), for the others: at the highest dose activity change, negative = cytotoxicity, most hits filed as inhibitors | A549 ARE-Fluc cells, CellTiter-Fluor viability, 18-24 h | AID 504648, 2011; further: potency means the concentration at half of the fitted maximal effect; on the % scale 0 is the no-effect control and ±100 the full control effect
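A549 ARE-Fluc cells in 5% FBS OPTI-MEM, 5000 cells/well, rested 2 h then exposed to compounds in concentration-response for 18-24 h at 37 °C. Viability by CellTiter-Fluor fluorescence (Ex 405/Em 525) after 30 min; luciferase luminescence (BugLite, 15 min, RT) read afterwards.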
Nrf2 ARE act – qHTS of Nrf2 Activators. AREc32 ARE-luciferase reporter (MCF7-derived line), luminescence, 24 h. Potency, µM (titrated, usually from 46.1 µM), for inactives: at the highest dose activation, hits mostly activators. 0.31% of 410,000 active; further: potency means the concentration at half of the fitted maximal effect; % of control where 0% means no effect; nearly all actives have a fitted effect of over 65% in size
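AREc32_Fluc, 1000 cells/well, OPTI-MEM + 5% FBS, o/n 37 deg C 5% CO2; 23 nL cpd by pin tool, 24 hr; Steady-Glo 30 min RT, luminescence.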
miR-21 reporter – qHTS Assay for Modulators of miRNAs and/orActivators of miR-21. AID 2288, 2010. 340,000 tested, under 10 active. HeLa miR-21 FLuc reporter, luciferase, 48 h. Potency, µM (titrated, usually from 38.3 µM), for inactives: at the highest dose activity change, positive = activation, most hits filed as activators;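 further: % of control where 0% means no effect; miR-21 action dims this reporter so a rising signal means less miR-21 action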
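HeLa cells endogenously expressing miR-21, stably carrying CMV-driven firefly luciferase with a downstream miR-21 binding site, 2000 cells/well. Titrations up to approximately 40 uM, 48 hours; luciferase luminescence read.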
PTAP TSG101 blk – qHTS Assay for Iinhibitors of HIV-1 Budding by Blocking the Interaction of PTAP/TSG101. Tumor susceptibility gene 101 protein (Homo sapiens), Q99816. Fluorescence polarization, FITC-PTAP peptide / Tsg101 binding. Potency, µM (highest dose often 115 µM), for inactives: top-dose activity change, negative = inhibition, hits mostly inhibitors. 340,000 tested, under 10 active; active means well fitted inhibition curve with a large enough effect in the main read-out, with a control signal flat, not every such curve was filed as active; inconclusive means small, poorly fitted or top-dose-only effect, or effect the other way, or a change in a side signal; inactive means no such curve, though single readings can be large or run the other way; further: potency means the concentration at half of the fitted maximal effect; % of control where 0% means no effect
Target sequence (Q99816 whole entry, looked up): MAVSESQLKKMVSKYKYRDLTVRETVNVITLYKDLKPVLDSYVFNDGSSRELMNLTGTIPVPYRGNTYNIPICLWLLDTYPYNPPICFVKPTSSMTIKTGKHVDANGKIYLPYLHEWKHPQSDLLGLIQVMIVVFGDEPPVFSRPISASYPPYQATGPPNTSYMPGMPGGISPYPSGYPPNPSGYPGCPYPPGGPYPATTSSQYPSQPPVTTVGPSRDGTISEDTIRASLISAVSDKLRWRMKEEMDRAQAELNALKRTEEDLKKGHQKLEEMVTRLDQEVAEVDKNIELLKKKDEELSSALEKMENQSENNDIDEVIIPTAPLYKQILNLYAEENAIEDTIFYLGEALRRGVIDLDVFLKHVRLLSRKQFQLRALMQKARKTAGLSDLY
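FP read-out: FITC-PTAP peptide, 50 nM final, binding Tsg101 binding domain, 10 uM final; 20 min, r.t.; 10 mM HEPES pH 7.5, 0.15 M NaCl, 0.01% Tween 20, 3 mM EDTA, 0.1 mM TCEP.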
Nrf2 inh – Nrf2 qHTS screen for inhibitors. A549 ARE-Fluc reporter, luciferase luminescence, 18-24 h. Potency, µM (top dose mostly 46 µM), inactives show at the top dose activity change, negative = inhibition, actives largely listed as inhibitors. 2.1% of 360,000 active. AID 504444, 2011; further: potency means the concentration at half of the fitted maximal effect; on the % scale 0 is the no-effect control and ±100 the full control effect; nearly all actives have a fitted effect of over 60% in size
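A549 ARE_Fluc cells, 5000/well, 5% FBS OPTI-MEM; compounds in dose-response, 18-24 h at 37 °C/5% CO2; CellTiter-Fluor viability read (Ex 405/Em 525), then BugLite luciferase luminescence = Nrf2 activity.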
Glioma ERSR ind – qHTS for Inducers of the Endoplasmic Reticulum Stress Response (ERSR) in Human Glioma: qHTS. U87-MG GRP78 promoter luciferase reporter, 16 h. Potency, µM, inactives show top-dose activation, usual class: activators. 0.02% of 420,000 active. AID 602332, 2012; further: potency means the concentration at half of the fitted maximal effect; series mostly up to about 76 µM; % of control where 0% means no effect; nearly all actives have a fitted effect of over 35% in size
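ERSR induction read as luciferase luminescence (Bright-Glo, 10 min at room temperature) in stably transfected human U87-MG glioma cells exposed to compounds for 16 h, using GRP78 as sensor.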
Starred values were filed as active, the others as inactive; u = inconclusive; x = not tested or not shown; [ ] = another dose, or the depositor's remark. The list is not random: actives were taken first. Their share in the collection is about 2.1%. Unless noted, the call rests on the fitted dose curve; in most records, active means well fitted curve in the direction sought with a large enough effect; inconclusive means small, poorly fitted or top-dose-only effect, or another doubt; inactive means no such curve, though single readings can be large; an effect the other way counts as inactive or inconclusive.

SMILES | A549 tox | Nrf2 ARE act | miR-21 reporter | PTAP TSG101 blk | Nrf2 inh | Glioma ERSR ind
CC(O)C1C=CC=CC(=O)OC2CC3OC4C5OC5(C)CCC4(COC(=O)C4OC4(C)C(O)CO1)C2(C)C31CO1 (stereo not drawn) | x | -1% | x | 1% | 0.23µM* | -6%
CCOP(=O)(OCC)OCC | 2% | 0% | x | -2% | 5% | -4%
c1ccc(N2CCN(c3ncnc4c3nc3n4CCCCC3)CC2)cc1 | -16% | 0% | u | x | 23µM* | -2%
Fc1ccc(N2CCN(c3ncnc4c3nc3n4CCCCC3)CC2)cc1 | 1% | -1% | 2% | x | 8.2µM* | -2%
C[CH2][Hg][S]c1ccccc1C(=O)O | 16µM* | u | x | -3% | u | -12%
Cc1ccccc1NC(=NCCCN1CC1)Nc1ccccc1C | 13µM* | 0% | x | 1% | -19% | -7%
CN(C)C1CSSSC1 | x | x | x | x | x | -2%
CC[n+]1c(-c2ccccc2)c2cc(N)ccc2c2ccc(N)cc21 | u | -3% | x | -10% | 15µM* | -7%
C[C@]12CC[C@H](O)CC1=CCC1C2CC[C@@]2(C)C1C[C@@H](O)[C@@H]2O (stereo partly drawn) | 9% | 0% | x | 1% | 12% | -4%
CC12CCC(=O)CC1CCC1C2CCC2(C)C1CCC2(C)O (stereo not drawn) | x | x | x | x | x | -4%
Cc1ccccc1NC(=O)c1cc(-c2ccccc2)n(CCCN2CCOCC2)c1C | 1% | 3% | 2% | 1% | -28% | -3%
COc1cc(C(=O)NCCSc2c(-c3ccccc3)[nH]c3ccccc23)cc(OC)c1OC | -9% | 6% | u | x | -14%[9.27 µM] | -1%
O=C(O)c1ccccc1SCC(=O)N1c2ccccc2Sc2ccccc21 | -8% | u | -20% | -2% | 3% | 6%
CC(=O)C1C(N2CC2)CC2C3CC=C4CC(O)CCC4(C)C3CCC21C (stereo not drawn) | 8.2µM* | 9% | x | -5% | 3% | 6%
CCOc1ccc2nc(N=Nc3c(O)[nH]c(=O)[nH]c3=O)sc2c1 | u | 0% | 1% | -2% | -1% | 0%
Oc1cc2c(cc1O)[C@H]1c3ccccc3CN[C@H]1CC2 | x | x | x | x | x | -7%
O=S(=O)(c1ccc(F)c(F)c1F)N1CCN(c2ncnc3sccc23)CC1 | 0% | 5% | x | 0% | 13µM* | 0%
O=S(=O)(c1ccccc1C(F)(F)F)N1CCN(c2ncnc3sccc23)CC1 | -4% | 3% | x | 1% | u | -3%
CC1(C)Cc2c(c(N3CCOCC3)nc3sc4c(NCc5ccccc5)nnnc4c23)CS1 | -2% | -1% | -9% | -4% | 2.6µM* | -4%
Cc1nn2c(=O)cc(N3CCNCC3)nc2s1 | 11% | x | x | x | 0% | x
COc1cccc(C(=O)N/N=C(/c2ccccc2)c2ccccn2)c1 | u | 0% | 16% | -6% | 10µM* | -3%
CCOc1ccc(-c2cc(C)[n+](CCO)c(-c3ccc(OCC)cc3)c2)cc1 | -7% | 0% | u | 0% | 12µM* | -5%
CC(=O)c1cn(Cc2ccccc2F)c2ccccc12 | -8% | 3% | 17% | -4% | 5.8µM* | 0%
C[C@@H]1O[C@@H](O[C@H]2C[C@@H](O)[C@]3(CO)[C@H]4[C@H](O)C[C@]5(C)[C@@H](C6COC(=O)C6)CC[C@]5(O)[C@@H]4CC[C@]3(O)C2)[C@H](O)[C@H](O)[C@H]1O (stereo partly drawn) | u | -4% | u | -4% | 0.41µM* | -6%
O=C1NC(=O)N(Cc2ccc(F)cc2)C(=O)/C1=C\c1ccc(N2CCCC2)cc1 | 4% | -1% | 1% | 1% | 4% | 0%
SMILES | A549 tox | Nrf2 ARE act | miR-21 reporter | PTAP TSG101 blk | Nrf2 inh | Glioma ERSR ind
CC(C)CC1C(=O)N2CCC[C@H]2[C@]2(O)O[C@](NC(=O)[C@@H]3C=C4c5cccc6[nH]c(Br)c(c56)C[C@H]4N(C)C3)(C(C)C)C(=O)N12 (stereo partly drawn) | -5% | x | x | x | 16µM* | -3%
Cc1ccccc1C1CC(=O)Nc2ccc3ccccc3c21 (stereo not drawn) | -3% | -1% | u | x | 6% | -4%
O=c1cccc2n1CC1CC2CN(Cc2cccc(Cl)c2Cl)C1 (stereo not drawn) | -4% | 2% | 25% | -9% | 21µM* | -3%
COc1ccc(C(=O)C2CCCN(Cc3cnc(C)s3)C2)c(OC)c1 (stereo not drawn) | -7% | 5% | -2% | -2% | 21µM* | -1%
CCOP(=O)(CCP(=O)(OCC)OCC)OCC.C[CH2][Sn]([Cl])([Cl])[CH2]C | 16µM* | -2% | x | -2% | u | -14%
CCOc1cc2[nH]c(=O)n(CCCC(=O)N3CCN(c4cccc(Cl)c4)CC3)c(=O)c2cc1OCC | -24% | 0% | u | x | x | -4%
CN(C)c1ccc([N+](=O)[O-])c([N+](=O)[O-])c1 | u | 11µM* | x | -11% | -20% | -2%
COC(=O)C1=C(c2ccc(C(C)=O)cc2)C[C@@H]2CC[C@H]1N2C(=O)N1CCC(O)(c2ccc(Cl)cc2)CC1 | -16% | 6% | x | -3% | 23µM* | -5%
O=Nc1c(O)c2ccccc2c2ccccc12 | u | -3% | x | -1% | 23µM* | -2%
Cc1cnc2c(C(=O)O)c(Cl)ccc2c1 | x | x | x | x | x | -2%
CC(C)(C)NC[C@H](O)c1ccc(O)cc1Cl | x | x | x | x | x | -3%
O=C(C1CCN(S(=O)(=O)c2ccc(Br)s2)CC1)N1CCN(c2cccc(C(F)(F)F)c2)CC1 | -11% | 0% | -1% | x | 2.9µM* | -1%
CC(C)c1ccc(Cc2cnc(NC(=O)c3ccc4c(c3)CC(c3ccccc3)OC4=O)s2)cc1 (stereo not drawn) | -7% | -2% | 12% | x | u | -3%
CCOc1ccc2nc(N=Nc3c(O)[nH]c(=S)[nH]c3=O)sc2c1 | 23µM* | 0% | -1% | -6% | 18% | 0%
C[C@]12CC[C@@H](O)CC1=CCC1C2CC[C@@]2(C)C1C[C@@H](F)[C@@H]2O (stereo partly drawn) | 1% | 0% | x | -5% | -1% | 5%
Cc1cc(/C=C/c2ccnc3ccccc23)ccc1N(CCCl)CCCl | x | x | x | x | x | 3%
Cc1cc(C(=O)Nc2ccc(CC(=O)O)cc2)c(C)o1 | 4% | -3% | 24% | -3% | 5.2µM* | -12%

Screening results: PubChem BioAssay, National Center for Advancing Translational Sciences (NCATS)
